From PubChem BioAssay (NCATS)
Results filed as inconclusive are left out. The source made the active and inactive calls. Calls follow the shape of the dose curve; as a rule, active = well fitted curve in the direction sought with a large enough effect; inconclusive = small, poorly fitted or top-dose-only effect, or another doubt; inactive = no such curve, though single readings can be large; an effect the other way counts as inactive or inconclusive.

How the values were obtained:
[1] = test system: NIH3T3; assay: qHTS assay to identify novel small-molecules to repurpose for Merkel cell carcinoma treatment (AID 1296009); details: MCC and control cell lines, CellTiter-Glo viability, 72 h; at 44.8 µM (top of the series) unless noted; also: nearly all actives have a fitted effect of over 60% in size
How it was run: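 72 hr, 37 degree celsius; NPC 8-pt / MIPE 11-pt dose response; compound pinned in DMSO; CellTiter-Glo, 10 min RT, luminescence; normalized to no-cell and DMSO controls.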

[2] = test system: C33A; assay: Primary qHTS to identify gynecologic anti-cancer compounds using libraries of approved drugs and bioactive compounds (AID 1345084); details: Gynecologic cancer cell panel viability, ATPlite luminescence, 48 h; series mostly up to 57.5 µM; also: nearly all actives have a fitted effect of over 55% in size
How it was run: (§1)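 Cell viability after 48 h drug treatment, ATPlite luminescence readout; five doses.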

[3] = test system: CAOV3; assay: as above; details: Gynecologic cancer cell panel viability, ATPlite luminescence, 48 h; series mostly up to 57.5 µM
How it was run: as §1

[4] = test system: CASKI; assay: as above; details: Gynecologic cancer cell panel viability, ATPlite luminescence, 48 h; series mostly up to 57.5 µM
How it was run: as §1

[5] = test system: Es-2; assay: as above; details: Gynecologic cancer cell panel viability, ATPlite luminescence, 48 h; series mostly up to 57.5 µM
How it was run: as §1

[6] = test system: HeLa; assay: as above; details: Gynecologic cancer cell panel viability, ATPlite luminescence, 48 h; series mostly up to 57.5 µM
How it was run: as §1

[7] = test system: Hek293T; assay: as above; details: Gynecologic cancer cell panel viability, ATPlite luminescence, 48 h, control line for the selectivity index; series mostly up to 57.5 µM
How it was run: as §1

[8] = test system: JEG-3; assay: as above; details: Gynecologic cancer cell panel viability, ATPlite luminescence, 48 h; series mostly up to 57.5 µM
How it was run: as §1

[9] = test system: OV90; assay: as above; details: Gynecologic cancer cell panel viability, ATPlite luminescence, 48 h; series mostly up to 57.5 µM
How it was run: as §1

[10] = test system: PA-1; assay: as above; details: Gynecologic cancer cell panel viability, ATPlite luminescence, 48 h; series mostly up to 57.5 µM
How it was run: as §1

[11] = test system: SKOV3; assay: as above; details: Gynecologic cancer cell panel viability, ATPlite luminescence, 48 h; series mostly up to 57.5 µM
How it was run: as §1

[12] = test system: Tov-21-G; assay: as above; details: Gynecologic cancer cell panel viability, ATPlite luminescence, 48 h; series mostly up to 57.5 µM
How it was run: as §1

[13] = test system: Tov112D; assay: as above; details: Gynecologic cancer cell panel viability, ATPlite luminescence, 48 h; series mostly up to 57.5 µM
How it was run: as §1

Measured: Potency

N#Cc1cccc(-c2nc(-c3cccnc3)no2)c1
inactive: [1] inactive [at 17.4 µM] | [2] | [3] | [4] | [5] | [6] | [7] | [8] | [9] | [10] | [11] | [12] | [13]

O=C(O)/C=C/c1ccc2occc2c1O[C@@H]1O[C@H](CO)[C@@H](O)[C@H](O)[C@H]1O
inactive: all assays above

C[C@@H]1CC[C@]2(C(=O)O)CC[C@]3(C)C(=CCC4[C@@]5(C)C[C@@H](O)[C@H](O)[C@@](C)(CO)C5CC[C@]43C)C2[C@H]1C (some centres not stated)
inactive: [1] inactive [at 17.4 µM] | [2] | [3] | [4] | [5] | [6] | [7] | [8] | [9] | [10] | [11] | [12] | [13]

CC(=O)OC/C(=C/C(=O)O)CC[C@@H]1C(C)=CC(=O)[C@@H]2C(C)(C)CCC[C@@]12C
inactive: all assays above

C/C=C1/CC2C(=O)Nc3cc(O)c(OC)cc3C(=O)N2C1 (configuration not stated)
inactive: all assays above

CC(=O)N[C@H](Cc1c[nH]c2ccccc12)C(=O)OCc1cc(C(F)(F)F)cc(C(F)(F)F)c1
inactive: all assays above

C=C(C)[C@@]1(O)C[C@@]2(C)C(=CC1=O)CC[C@@H](O)[C@@H]2C
inactive: all assays above

CC1=C2CC(O)(C(C)(C)O)C(O[C@@H]3O[C@H](CO)[C@@H](O)[C@H](O)[C@H]3O)CC(C)C2CC1=O (some centres not stated)
inactive: [1] inactive [at 17.4 µM] | [2] | [3] | [4] | [5] | [6] | [7] | [8] | [9] | [10] | [11] | [12] | [13]

COc1cc(/C=C/C(=O)O[C@H]2[C@H](O)[C@@H](CO)O[C@@]2(CO)O[C@H]2O[C@H](CO)[C@@H](O)[C@H](O)[C@H]2O)cc(OC)c1O
inactive: [1] inactive [at 17.4 µM] | [2] | [3] | [4] | [5] | [6] | [7] | [8] | [9] | [10] | [11] | [12] | [13]

C=C(C)[C@@H]1CC[C@]2(CO)CC[C@]3(C)[C@H](CC[C@@H]4[C@@]5(C)CC[C@H](O)C(C)(C)[C@@H]5CC[C@]43C)[C@@H]12
inactive: [1] inactive [at 17.4 µM] | [2] | [3] | [4] | [5] | [6] | [7] | [8] | [9] | [10] | [11] | [12] | [13]

CC(CCO)CCC1C2(C)CCCC(C)(C)C2CC[C@@]1(C)O (some centres not stated)
inactive: all assays above

CC(C)c1ccc2c(c1)CCC1[C@](C)(C(=O)O)CCC[C@]21C (some centres not stated)
inactive: all assays above

COC(=O)C1=CO[C@@H](O[C@@H]2O[C@H](CO)[C@@H](O)[C@H](O)[C@H]2O)/C(=C\CO)[C@@H]1CC(=O)OCCc1ccc(O)cc1
inactive: [1] inactive [at 17.4 µM] | [2] | [3] | [4] | [5] | [6] | [7] | [8] | [9] | [10] | [11] | [12] | [13]

CCC(=O)OCC(=O)[C@@]1(OC(=O)CC)[C@@H](C)C[C@H]2[C@@H]3CCC4=CC(=O)C=C[C@]4(C)[C@@]3(F)[C@@H](O)C[C@@]21C
inactive: all assays above
